PubChem BioAssay
Active and inactive are the calls of the source.

How the values were obtained:
[1] = compound effects on lung adenocarcinoma cell viability – A549, calcein-AM fluorescence, 48 h, basal, profiling panel (AID 1162); details: higher = more signal
[2] = compound effects on differentiated 3T3-L1 adipocyte viability – cell-based, 3T3-L1 adipocytes, calcein-AM fluorescence, 48 h, basal, profiling panel (AID 1163); details: 3T3-L1 adipocytes viability, higher = more signal
[3] = compound effects on hepatocellular carcinoma cell viability – HepG2, calcein-AM fluorescence, 48 h, basal, profiling panel (AID 1164); details: higher = more signal
[4] = compound effects on multiple myeloma cell viability – MM1S, calcein-AM fluorescence, 48 h, basal, profiling panel (AID 1165); details: higher = more signal;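 note: viability of MM1S multiple myeloma cells under basal unstimulated conditions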
[5] = calcein-AM signal in unstimulated myeloma cells – cell-based, calcein-AM fluorescence, 48 h, PK04 Diversity Set, profiling panel (AID 1166); details: RPMI8226 myeloma viability, higher = more signal;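 note: cells grown under basal conditions without added stimulus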
[6] = JC-1 mitochondrial signal, unstimulated HepG2 cells – cell-based, JC-1 fluorescence, 24 h, 100 nL compound, profiling panel (AID 1167); details: HepG2 mitochondrial potential, higher = more signal
[7] = JC-1 mitochondrial signal, unstimulated adipocytes – cell-based, JC-1 fluorescence, 3T3-L1 adipocytes, 24 h, 100 nL compound, profiling panel (AID 1168); details: JC-1 mitochondrial fluorescence, higher = more signal, called active from +8 up or from −8 down
[8] = JC-1 mitochondrial signal, unstimulated myeloma cells – cell-based, JC-1 fluorescence, RPMI8226, 24 h, 100 nL compound, profiling panel (AID 1169); details: JC-1 mitochondrial potential fluorescence, higher = more signal
[9] = JC-1 mitochondrial signal, unstimulated MM1S myeloma – cell-based, JC-1 fluorescence, 24 h, 100 nL compound, profiling panel (AID 1170); details: MM1S mitochondrial potential, higher = more signal
[10] = resazurin metabolic signal in A549 cells – cell-based, resazurin fluorescence, 24 h, PK04 Diversity Set, profiling panel (AID 1171); details: A549 viability, higher = more signal, called active from +8 up or from −8 down
Note: test concentration not given here.

Structure (SMILES): [N-]=[N+]=NCc1ccccc1[C@H]1OC(c2ccc(OCCCO)cc2)=N[C@@]1(Cc1ccccc1)C(=O)NCc1ccccc1
- z-score [1]: -0.649
- z-score [2]: 0.399
- z-score [3]: 0.71
- z-score [4]: -2.04
- z-score [5]: -3.49
- z-score [6]: 0.343
- z-score [7]: 0.544 (inactive)
- z-score [8]: -1.35
- z-score [9]: -0.765
- z-score [10]: 0.789 (inactive)

Structure (SMILES): CCOC(=O)[C@H]1C/C=C/C[C@H](C(=O)OCC)C(=O)O[C@H]2[C@@H](OC)O[C@H](CO)[C@@H](OC(=O)Nc3cccc(F)c3)[C@@H]2OC1=O
- z-score [1]: -3.9
- z-score [2]: -0.502
- z-score [3]: -5.19
- z-score [4]: -3.3
- z-score [5]: -4.16
- z-score [6]: -3.56
- z-score [7]: 1.84 (inactive)
- z-score [8]: -0.959
- z-score [9]: -1.99
- z-score [10]: -5.95 (inactive)

Structure (SMILES): COC(=O)[C@@]1(Cc2ccccc2)[C@H]2c3cc(C(=O)N(C)C)n(CCSCCO)c3C[C@H]2CN1C(=O)c1ccccc1
- z-score [1]: 0.571
- z-score [2]: -0.0167
- z-score [3]: -0.0301
- z-score [4]: -0.614
- z-score [5]: -0.933
- z-score [6]: -1.37
- z-score [7]: -0.728 (inactive)
- z-score [8]: 0.354
- z-score [9]: -0.229
- z-score [10]: 0.0392 (inactive)

Structure (SMILES): COC(=O)[C@@]1(Cc2ccc(OC)cc2)[C@H]2c3cc(C(=O)N4CCCC4)n(Cc4ccsc4Br)c3C[C@H]2CN1C(=O)c1ccccc1
- z-score [1]: -1.92
- z-score [2]: -0.793
- z-score [3]: -0.119
- z-score [4]: -3.3
- z-score [5]: -4.43
- z-score [6]: 0.321
- z-score [7]: -1.05 (inactive)
- z-score [8]: -0.822
- z-score [9]: -2.91
- z-score [10]: -2.75 (inactive)

Structure (SMILES): C=CCOC(=O)[C@H]1[C@@H]2C(=O)O[C@@H](c3ccccc3)[C@@H](c3ccccc3)N2[C@@H](c2ccc(OCCOC(=O)[C@H]3C[C@H]4C(=O)N5CCC[C@H]5C(=O)N4[C@H]3c3ccc(O)cc3)cc2)[C@]12C(=O)Nc1ccccc12
- z-score [1]: -0.45
- z-score [2]: 1.46
- z-score [3]: 0.226
- z-score [4]: -0.0596
- z-score [5]: -0.653
- z-score [6]: -1.37
- z-score [7]: 1.22 (inactive)
- z-score [8]: -0.515
- z-score [9]: -0.857
- z-score [10]: 0.315 (inactive)

Structure (SMILES): [N-]=[N+]=NCc1ccccc1C[C@]1(C(=O)O)N=C(c2ccc(OCCCO)cc2)O[C@H]1c1ccccc1N=[N+]=[N-]
- z-score [1]: -0.882
- z-score [2]: 1.09
- z-score [3]: -0.826
- z-score [4]: -2.06
- z-score [5]: -3.85
- z-score [6]: -1.93
- z-score [7]: -0.456 (inactive)
- z-score [8]: -1.05
- z-score [9]: -0.887
- z-score [10]: -1.77 (inactive)

Structure (SMILES): C=C[C@H](COC(C)=O)N(C(=O)OC(C)(C)C)S(=O)(=O)c1ccc(Br)cc1
- z-score [1]: 1.67
- z-score [2]: 0.49
- z-score [3]: 1.36
- z-score [4]: -0.138
- z-score [5]: 0.0593
- z-score [6]: -0.87
- z-score [7]: -0.614 (inactive)
- z-score [8]: -0.931
- z-score [9]: -0.406
- z-score [10]: 0.708 (inactive)

Structure (SMILES): O=C1O[C@H](c2ccccc2)[C@H](c2ccccc2)N2[C@H]1[C@@H](C(=O)N1CCN(c3ncccn3)CC1)[C@]1(C(=O)Nc3ccc(C#CC4=CCCCC4)cc31)[C@H]2c1ccc(O)cc1
- z-score [1]: 0.645
- z-score [2]: 0.301
- z-score [3]: 0.469
- z-score [4]: -0.36
- z-score [5]: -1.91
- z-score [6]: -1.49
- z-score [7]: 1.44 (inactive)
- z-score [8]: -0.745
- z-score [9]: -0.75
- z-score [10]: -0.526 (inactive)

Structure (SMILES): [N-]=[N+]=Nc1ccccc1C[C@]1(C(=O)NCC(O)CO)N=C(c2ccc(OCCCO)cc2)O[C@H]1c1ccccc1N=[N+]=[N-] (stereo not given in full)
- z-score [1]: -1.04
- z-score [2]: -0.676
- z-score [3]: -1.12
- z-score [4]: -2.98
- z-score [5]: -3.14
- z-score [6]: -0.162
- z-score [7]: 0.153 (inactive)
- z-score [8]: -1.19
- z-score [9]: -1.3
- z-score [10]: -1.19 (inactive)

Structure (SMILES): C=CCOC(=O)[C@@H]1[C@H]2C(=O)O[C@H](c3ccccc3)[C@H](c3ccccc3)N2[C@H](c2ccc(OCCOC(=O)[C@@H]3C[C@@H]4C(=O)N[C@@H](CCCC[N+](C)(C)C)C(=O)N4[C@@H]3c3cccc(OCCO)c3)cc2)[C@@]12C(=O)Nc1ccc(I)cc12
- z-score [1]: -0.477
- z-score [2]: 0.788
- z-score [3]: -0.776
- z-score [4]: -2.78
- z-score [5]: -2.03
- z-score [6]: -0.605
- z-score [7]: 0.902 (inactive)
- z-score [8]: -0.637
- z-score [9]: -1.22
- z-score [10]: 0.504 (inactive)

Structure (SMILES): C=CCNC(=O)[C@H]1[C@@H]2C(=O)O[C@@H](c3ccccc3)[C@@H](c3ccccc3)N2[C@@H](c2ccc(O)cc2)[C@]12C(=O)N(C(=O)OCCOC)c1ccc(C#CCNC(N)=O)cc12
- z-score [1]: -0.755
- z-score [2]: 0.0896
- z-score [3]: 0.264
- z-score [4]: -0.303
- z-score [5]: -0.479
- z-score [6]: -1.33
- z-score [7]: 0.817 (inactive)
- z-score [8]: -0.294
- z-score [9]: 0.179
- z-score [10]: -0.157 (inactive)

Structure (SMILES): CN1C(=O)C2C=CC(C(O)C3CCCCC3)N(Nc3ccc([N+](=O)[O-])cc3[N+](=O)[O-])C2C1=O (stereo not given)
- z-score [1]: -0.798
- z-score [2]: -0.156
- z-score [3]: -0.905
- z-score [4]: -0.193
- z-score [5]: -0.849
- z-score [6]: -1.18
- z-score [7]: -0.299 (inactive)
- z-score [8]: 0.464
- z-score [9]: 0.314
- z-score [10]: 0.421 (inactive)

Structure (SMILES): COc1ccc([Si](C)(C)[C@@H]2[C@@H](CC(=O)N3Cc4ccccc4C[C@H]3CO)O[C@]3(C(=O)N(C)c4c(Br)cc(C)cc43)[C@H]2C)cc1
- z-score [1]: -0.721
- z-score [2]: 0.181
- z-score [3]: -3.73
- z-score [4]: -2.66
- z-score [5]: -4.35
- z-score [6]: 0.634
- z-score [7]: 0.596 (inactive)
- z-score [8]: -0.976
- z-score [9]: -2.23
- z-score [10]: -1.18 (inactive)

Structure (SMILES): COc1ccc([Si](C)(C)[C@H]2[C@H](CC(=O)N3CCC[C@H]3CO)O[C@@]3(C(=O)N(Cc4cccc(N5C(=O)c6cccc7cccc5c67)c4)c4ccccc43)[C@@H]2C)cc1
- z-score [1]: -0.577
- z-score [2]: 0.453
- z-score [3]: -0.507
- z-score [4]: -1.99
- z-score [5]: -3.99
- z-score [6]: 1.12
- z-score [7]: -0.69 (inactive)
- z-score [8]: -1.12
- z-score [9]: -0.388
- z-score [10]: -0.892 (inactive)

Structure (SMILES): C=C(COC)/C(=C/C[C@@H](OC(C)=O)c1ccc(OCCO)cc1)c1cc(C(=O)OC)ccc1OC
- z-score [1]: -0.534
- z-score [2]: -0.0502
- z-score [3]: -0.0182
- z-score [4]: -1.25
- z-score [5]: -0.648
- z-score [6]: 0.592
- z-score [7]: -0.512 (inactive)
- z-score [8]: -0.729
- z-score [9]: -0.723
- z-score [10]: 0.916 (inactive)
